For some of these results: Entries with a potency or affinity are not part of this list.
Key:
Design in all cases: scale not given: direction of the effect not stated beside the values
[1] = target: Protein translocase subunit SecA (Escherichia coli (strain K12)) (UniProt P10408); assay: Assay to Identify E. coli SecA ATPase Inhibitors; type: functional; conditions: 30 µM
[2] = target: T1, Ubiquitin-activating enzyme e1, putative (Leishmania donovani (strain BPK282A1)) (UniProt E9BSI1); assay: Leishmania donovani Ubiquitin Activating Enzyme (LdE1); type: functional; conditions: 30 µM
T1 sequence (whole entry): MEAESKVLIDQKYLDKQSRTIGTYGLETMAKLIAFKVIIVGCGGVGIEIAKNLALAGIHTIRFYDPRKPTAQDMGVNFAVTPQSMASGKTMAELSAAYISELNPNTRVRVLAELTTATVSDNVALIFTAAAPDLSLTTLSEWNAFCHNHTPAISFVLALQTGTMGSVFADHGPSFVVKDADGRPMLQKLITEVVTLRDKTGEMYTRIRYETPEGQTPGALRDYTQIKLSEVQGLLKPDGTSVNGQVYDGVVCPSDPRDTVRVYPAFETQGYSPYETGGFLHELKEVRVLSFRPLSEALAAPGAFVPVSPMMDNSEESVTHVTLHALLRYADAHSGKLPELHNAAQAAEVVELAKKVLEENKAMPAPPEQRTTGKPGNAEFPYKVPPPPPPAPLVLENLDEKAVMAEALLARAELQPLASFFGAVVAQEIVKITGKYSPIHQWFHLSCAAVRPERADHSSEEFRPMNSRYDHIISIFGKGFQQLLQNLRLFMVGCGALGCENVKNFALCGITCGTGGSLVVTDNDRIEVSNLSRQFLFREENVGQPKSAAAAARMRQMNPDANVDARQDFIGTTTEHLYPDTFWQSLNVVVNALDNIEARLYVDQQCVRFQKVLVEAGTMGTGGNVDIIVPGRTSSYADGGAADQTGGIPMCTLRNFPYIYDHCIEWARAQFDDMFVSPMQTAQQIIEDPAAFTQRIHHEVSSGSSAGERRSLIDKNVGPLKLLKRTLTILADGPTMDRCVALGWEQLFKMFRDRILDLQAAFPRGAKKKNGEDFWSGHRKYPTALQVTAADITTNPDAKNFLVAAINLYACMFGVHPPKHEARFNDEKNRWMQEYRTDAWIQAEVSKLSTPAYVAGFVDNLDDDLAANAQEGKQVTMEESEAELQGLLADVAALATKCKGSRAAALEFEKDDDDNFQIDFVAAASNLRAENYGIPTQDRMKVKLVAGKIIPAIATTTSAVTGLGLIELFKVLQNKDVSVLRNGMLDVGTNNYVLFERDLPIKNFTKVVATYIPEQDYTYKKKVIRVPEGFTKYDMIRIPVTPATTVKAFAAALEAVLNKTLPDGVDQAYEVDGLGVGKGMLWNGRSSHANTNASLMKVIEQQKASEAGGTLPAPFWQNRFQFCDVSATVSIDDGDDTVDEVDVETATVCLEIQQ

[3] = target: AMP-activated protein kinase, AMPK (Homo sapiens) (UniProt P54646+O43741+P54619+Q9UGJ0+Q9Y478+Q13131+Q9UGI9); assay: AMP-dependent Kinase enzyme assay. An in vitro enzyme assay that detects ADP turnover that is directly proportional to AMPK activity. This uses naive AMPK that is activated during the assay with MK-8722; type: functional; conditions: 30 µM
[4] = target: Sialic acid-binding Ig-like lectin 9 (Homo sapiens) (UniProt Q9Y336); assay: Hs-Siglec9 ALPHAscreen SOP 20170721; conditions: 10 µM
Trypanosoma cruzi = assay: Trypanosoma cruzi phosphomannomutase and mannose-1-phosphate guanylyltransferase assay; type: functional; conditions: 10 µM
[5] = target: T2, Arginase-2, mitochondrial (Homo sapiens) (UniProt P78540); assay: in vitro enzyme assay to detect the production of urea directly proportional to the activity of Arginase II; type: functional; conditions: 33.3 µM; also: in the data most compounds retested in dose-response had high values
T2 sequence (whole entry): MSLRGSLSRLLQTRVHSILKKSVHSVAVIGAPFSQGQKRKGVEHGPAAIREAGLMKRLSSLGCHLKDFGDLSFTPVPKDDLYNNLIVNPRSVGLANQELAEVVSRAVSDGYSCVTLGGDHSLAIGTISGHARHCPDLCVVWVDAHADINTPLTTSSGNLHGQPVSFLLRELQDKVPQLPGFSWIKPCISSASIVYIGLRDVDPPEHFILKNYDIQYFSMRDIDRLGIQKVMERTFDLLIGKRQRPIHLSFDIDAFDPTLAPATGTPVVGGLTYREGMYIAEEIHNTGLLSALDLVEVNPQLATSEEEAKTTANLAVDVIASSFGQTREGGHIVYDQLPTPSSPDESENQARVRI

[6] = target: T3, Proteasome subunit beta (Trypanosoma cruzi) (UniProt O96673); assay: Trypanosoma cruzi proteasome chymotrypsin-like activity (TcProtChymo) assay.; also: in the data most compounds retested in dose-response had high values; type: functional; conditions: 9.37 µM
T3 sequence (whole entry): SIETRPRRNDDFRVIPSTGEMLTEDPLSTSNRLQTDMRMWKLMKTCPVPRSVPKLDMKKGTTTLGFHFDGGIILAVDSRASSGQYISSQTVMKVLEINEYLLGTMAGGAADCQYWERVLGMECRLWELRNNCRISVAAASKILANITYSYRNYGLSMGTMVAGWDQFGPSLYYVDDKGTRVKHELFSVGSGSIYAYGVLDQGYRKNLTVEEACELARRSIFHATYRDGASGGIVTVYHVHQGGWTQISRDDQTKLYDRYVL

Homo sapiens = species on record: Homo sapiens; assay: To identify inhibition of the IFN signalling (Jak-Stat) pathway via expression of an eGFP reporter gene under the control of an IFN-stimulated response element (ISRE) containing MxA promoter.; type: functional; conditions: 30 µM
[7] = target: T4, Tyrosyl-tRNA synthetase, putative (Trypanosoma cruzi (strain CL Brener)) (UniProt Q4DSP6); assay: Trypanosoma cruzi tyrosyl tRNA synthetase (TcYRS) _High Tyrosine SOP; type: functional; conditions: 30 µM; also: in the data most compounds retested in dose-response had high values
T4 sequence (whole entry): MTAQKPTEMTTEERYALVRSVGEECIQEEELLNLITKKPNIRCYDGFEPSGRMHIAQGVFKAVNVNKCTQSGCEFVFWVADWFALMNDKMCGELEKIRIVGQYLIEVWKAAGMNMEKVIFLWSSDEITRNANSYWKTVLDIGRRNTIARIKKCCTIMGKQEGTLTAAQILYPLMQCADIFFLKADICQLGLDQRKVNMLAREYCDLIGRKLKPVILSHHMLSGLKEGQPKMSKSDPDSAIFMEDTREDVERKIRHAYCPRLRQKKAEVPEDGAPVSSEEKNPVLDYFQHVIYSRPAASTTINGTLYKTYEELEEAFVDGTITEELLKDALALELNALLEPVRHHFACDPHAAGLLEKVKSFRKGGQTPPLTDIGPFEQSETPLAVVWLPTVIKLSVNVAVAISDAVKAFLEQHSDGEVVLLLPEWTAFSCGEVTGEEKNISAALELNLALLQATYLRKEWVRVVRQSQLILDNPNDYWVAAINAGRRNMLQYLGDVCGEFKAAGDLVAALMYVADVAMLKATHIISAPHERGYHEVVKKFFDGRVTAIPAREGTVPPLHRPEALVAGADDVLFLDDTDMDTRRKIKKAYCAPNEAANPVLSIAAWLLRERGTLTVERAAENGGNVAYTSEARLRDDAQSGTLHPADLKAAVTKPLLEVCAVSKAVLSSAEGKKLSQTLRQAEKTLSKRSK

[8] = target: T4, Tyrosyl-tRNA synthetase, putative (Trypanosoma cruzi (strain CL Brener)); assay: Trypanosoma cruzi tyrosyl tRNA synthetase (TcYRS) SOP; type: functional; conditions: 30 µM
[9] = target: Chromo domain-containing protein 1 (Saccharomyces cerevisiae (strain ATCC 204508 / S288c) (Baker's yeast)) (UniProt P32657); assay: ScCHD-1 Enzyme Inhibition Assay; type: functional; conditions: 30 µM; also: in the data most compounds retested in dose-response had high values
Chromo domain-containing protein 1 (Saccharomyces cerevisiae (strain ATCC 204508 / S288c) (Baker's yeast)), sequence (P32657 whole entry, the tested form may be a part): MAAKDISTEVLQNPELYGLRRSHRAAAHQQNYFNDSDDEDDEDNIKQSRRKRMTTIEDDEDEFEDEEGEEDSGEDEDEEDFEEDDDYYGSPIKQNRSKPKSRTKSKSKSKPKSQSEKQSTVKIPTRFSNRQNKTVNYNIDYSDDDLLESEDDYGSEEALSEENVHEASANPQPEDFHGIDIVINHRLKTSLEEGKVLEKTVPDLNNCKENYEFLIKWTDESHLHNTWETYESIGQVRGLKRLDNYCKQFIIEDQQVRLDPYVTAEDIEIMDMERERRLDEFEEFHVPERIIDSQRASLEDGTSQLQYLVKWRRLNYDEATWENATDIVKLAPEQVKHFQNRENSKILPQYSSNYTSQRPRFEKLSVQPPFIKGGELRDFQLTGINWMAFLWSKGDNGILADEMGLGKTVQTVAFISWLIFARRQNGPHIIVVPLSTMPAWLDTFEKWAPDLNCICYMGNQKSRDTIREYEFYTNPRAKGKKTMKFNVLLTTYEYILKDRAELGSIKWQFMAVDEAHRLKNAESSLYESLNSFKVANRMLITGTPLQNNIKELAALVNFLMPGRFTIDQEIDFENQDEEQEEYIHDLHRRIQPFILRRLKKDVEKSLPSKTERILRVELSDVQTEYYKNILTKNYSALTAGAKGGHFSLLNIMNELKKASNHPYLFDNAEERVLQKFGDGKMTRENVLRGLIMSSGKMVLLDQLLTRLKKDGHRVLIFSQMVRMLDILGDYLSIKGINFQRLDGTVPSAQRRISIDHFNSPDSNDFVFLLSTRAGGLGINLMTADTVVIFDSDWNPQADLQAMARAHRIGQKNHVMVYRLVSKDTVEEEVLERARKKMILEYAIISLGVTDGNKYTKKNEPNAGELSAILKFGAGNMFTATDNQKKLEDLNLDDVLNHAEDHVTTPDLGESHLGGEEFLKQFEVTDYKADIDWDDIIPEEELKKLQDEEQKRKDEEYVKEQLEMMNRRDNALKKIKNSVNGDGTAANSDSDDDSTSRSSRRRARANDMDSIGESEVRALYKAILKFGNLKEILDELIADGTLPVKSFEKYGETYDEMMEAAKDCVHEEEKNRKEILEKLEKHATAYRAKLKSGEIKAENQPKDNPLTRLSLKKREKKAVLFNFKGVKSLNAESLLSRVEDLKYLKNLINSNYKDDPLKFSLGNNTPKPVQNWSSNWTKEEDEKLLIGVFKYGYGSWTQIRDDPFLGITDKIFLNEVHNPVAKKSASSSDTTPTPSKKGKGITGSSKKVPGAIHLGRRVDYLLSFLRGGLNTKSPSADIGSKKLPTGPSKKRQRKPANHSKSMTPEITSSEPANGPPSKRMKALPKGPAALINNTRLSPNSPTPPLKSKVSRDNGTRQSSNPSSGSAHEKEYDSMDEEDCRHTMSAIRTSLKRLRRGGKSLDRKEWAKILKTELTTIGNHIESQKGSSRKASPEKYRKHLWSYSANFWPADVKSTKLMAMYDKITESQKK

Protein translocase subunit SecA (Escherichia coli (strain K12)), sequence (P10408 whole entry): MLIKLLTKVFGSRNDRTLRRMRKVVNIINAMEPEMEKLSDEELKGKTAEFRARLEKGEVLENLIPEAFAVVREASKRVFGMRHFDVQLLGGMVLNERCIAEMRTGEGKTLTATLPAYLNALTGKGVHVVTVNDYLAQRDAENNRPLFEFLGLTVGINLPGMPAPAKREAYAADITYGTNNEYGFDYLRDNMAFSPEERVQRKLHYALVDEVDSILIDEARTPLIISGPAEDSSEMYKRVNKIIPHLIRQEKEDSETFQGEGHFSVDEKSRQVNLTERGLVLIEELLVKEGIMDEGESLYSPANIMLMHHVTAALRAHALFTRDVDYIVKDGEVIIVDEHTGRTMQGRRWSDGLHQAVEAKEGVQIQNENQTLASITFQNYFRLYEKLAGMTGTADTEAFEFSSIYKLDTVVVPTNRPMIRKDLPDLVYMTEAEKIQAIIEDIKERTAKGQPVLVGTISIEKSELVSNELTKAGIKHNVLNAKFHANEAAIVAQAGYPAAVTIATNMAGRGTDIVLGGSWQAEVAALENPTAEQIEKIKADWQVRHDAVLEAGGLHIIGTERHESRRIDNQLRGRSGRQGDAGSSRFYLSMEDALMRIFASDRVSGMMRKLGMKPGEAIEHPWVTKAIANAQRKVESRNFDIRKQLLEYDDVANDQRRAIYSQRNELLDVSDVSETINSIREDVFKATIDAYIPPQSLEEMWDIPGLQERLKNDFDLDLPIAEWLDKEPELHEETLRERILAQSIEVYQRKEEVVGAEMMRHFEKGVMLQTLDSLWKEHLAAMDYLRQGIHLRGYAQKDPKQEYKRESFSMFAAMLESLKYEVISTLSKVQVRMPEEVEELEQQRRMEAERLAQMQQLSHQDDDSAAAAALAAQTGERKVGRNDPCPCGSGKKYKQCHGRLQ
Sialic acid-binding Ig-like lectin 9 (Homo sapiens), sequence (Q9Y336 whole entry): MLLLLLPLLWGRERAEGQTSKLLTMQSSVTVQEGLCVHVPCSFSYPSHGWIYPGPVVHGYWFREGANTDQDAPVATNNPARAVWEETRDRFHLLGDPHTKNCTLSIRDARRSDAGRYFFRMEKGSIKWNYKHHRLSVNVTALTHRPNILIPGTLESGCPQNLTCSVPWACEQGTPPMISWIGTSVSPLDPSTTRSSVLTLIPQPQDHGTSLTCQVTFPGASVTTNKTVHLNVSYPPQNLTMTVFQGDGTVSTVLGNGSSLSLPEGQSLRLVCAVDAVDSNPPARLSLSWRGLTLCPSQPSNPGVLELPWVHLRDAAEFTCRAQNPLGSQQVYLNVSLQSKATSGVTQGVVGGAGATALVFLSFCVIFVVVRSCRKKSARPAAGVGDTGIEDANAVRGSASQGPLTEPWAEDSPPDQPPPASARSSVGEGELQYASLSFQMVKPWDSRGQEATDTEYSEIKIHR

Compound | Percent Effect [1] [%] | Percent Effect [2] [%] | Percent Effect [3] [%] | Percent Effect [4] [%] | Percent Effect (Trypanosoma cruzi) [%] | Percent Effect [5] [%] | Percent Effect [6] [%] | Percent Effect (Homo sapiens) [%] | Percent Effect [7] [%] | Percent Effect [8] [%] | Percent Effect [9] [%]
CCc1ccc(CNC(=O)NC(C)CN2CCOCC2)s1 (stereo unspecified) | -1.82 | 18.4 | -5.99 | -6.5 | 1.46 | 1.18 | 9.49 | 5.21 | -12.8 | 15.6 | 8.4
Cc1cnn(CCNCc2ccc(C#N)cc2F)c1 | -5.04 | 10.8 | -4.08 | 8.42 | -2.51 | 0.554 | 5.75 | 7.34 | 6.93 | 13.4 | -0.768
N#Cc1cccnc1NCCNC(=O)N1CCCSCC1 | -3.35 | 2.7 | -4.19 | 3.38 | 8.11 | -2.38 | 14.3 | -19.3 | 3.7 | 12.2 | -6.59
CC(C)c1n[nH]c(C2CN(C(=O)C3=COCC3)CCO2)n1 (stereo unspecified) | -3.67 | 2.63 | 1.65 | 11.9 | 0.0934 | 5.4 | -5.33 | -8.69 | 2.46 | 3.7 | 10.5
CNC(=O)c1ccc(OC2CCN(S(C)(=O)=O)CC2)c(Cl)c1 | -2.46 | 4.17 | -2.06 | -2.97 | 0.68 | 2.65 | 14.7 | 24.7 | 6.32 | 10.3 | -2.92
CCOc1ccccc1OC1CCN(C(=O)c2ccc(=O)[nH]n2)CC1 | -2.99 | 13.2 | 2.58 | 7.38 | 3.76 | 2.3 | 12.9 | 6.53 | 5.39 | 19.5 | -2.32
Cc1cccc(CNCc2c(C(C)C)nn(C)c2N2CCOCC2)n1 | -1.17 | 5.48 | -18.3 | -6.47 | -1.57 | -8.64 | 5.68 | -8.24 | 2.15 | 5 | -2.13
Cc1nc(C)n(CC2CCCN2CC(=O)Nc2ccnn2C(C)C)n1 (stereo unspecified) | 3.15 | 18.4 | 16 | -8.63 | -8.31 | 2.16 | 14 | 1.93 | 5.42 | 16.1 | -6.21
Cc1cc(N2CCC(N(C)C(=O)Nc3ccccc3)CC2)nc(C)n1 | -4.81 | 8.22 | 12.3 | -3.15 | -1.18 | 6.36 | 12.8 | 6.79 | 4.3 | 10 | -2.89
O=C(CCCc1ncc(-c2ccccc2)o1)N1CCN(CCO)CC1 | -2.7 | 20.2 | 6.12 | -6.16 | -1.04 | 3.04 | 14.2 | 6.15 | 4.43 | 13.9 | -3.58
Cc1nc(C)n(CC2CCCCN2CCS(C)(=O)=O)n1 (stereo unspecified) | -4.31 | -2.7 | 0.489 | 0.818 | -3.09 | -3.33 | 11.7 | 8.2 | -2.65 | -4.88 | -3.45

From ChEMBL document CHEMBL3988442, “University of Dundee, Small-Polar-MMV Screening Library” (2021)
